Dicer processing = inhibitors of Dicer pre-microRNA processing, primary screen, biochemical, cat-ELCCA, chemiluminescence; Endoribonuclease Dicer (Homo sapiens), Q9UPY3; AID 1347074, 2019; z-score at 25 µM; cat-ELCCA pre-miR-21 Dicer processing; active compounds read high; hit rate 6% among 47,000; in the data active = z-score above about 3, passing the limit was not always enough;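 note: plate controls were vehicle for no effect and no enzyme for full effect; higher signal means more uncleaved substrate so more Dicer inhibition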
Active calls of the source: *; ! = repeats disagree. Only a selection was taken, and hits are over-represented in it overall.

SMILES	Dicer processing
CCCOc1ccc(N2C(=O)CC(SCC(N)C(=O)OCC)C2=O)cc1 (stereo not given)	-0.88
CCOC(=O)COc1c(C(=O)OCC)sc2c1c(=O)n(-c1ccccc1)c(=S)n2-c1ccccc1	-0.91
CC1(C)Cc2c(c(N3CCCC3)nc3sc4c(N5CCOCC5)ncnc4c23)CO1	-0.03
Cc1cc(C)c2nc(Nc3nc(C)cc(C)n3)nc(C)c2c1	3.3*
Cc1nc2ccc(F)cc2c2c1CCN2c1ccc(Cl)cc1	2.6
Nc1ccc2oc(-c3ccccc3)nc2c1	0.65
O=C1C(=O)N(Cc2ccccc2)c2ccccc21	-0.23
Cc1noc(NC(=O)c2ccc(C(F)(F)F)cc2)c1[N+](=O)[O-]	4.6*
Cc1ccc(-c2c[nH]c(=S)n2C)cc1	-0.91
Cc1cccc2nc(-c3cccs3)oc(=O)c12	-1.3
O=C1c2oc3ccccc3c(=O)c2C(c2ccc(O)cc2)N1c1ccccn1 (stereo not given)	5.1*
COc1ccc(-n2nc3ccc(N)cc3n2)cc1	-4.1
COc1ccc(C2CC(C(F)(F)F)n3ncc(C(N)=O)c3N2)cc1 (stereo not given)	0.95
O=C1C2C(c3ccccc3)OC3(C(=O)c4ccccc4C3=O)C2C(=O)N1c1ccccc1 (stereo not given)	0.05
Cc1ccc2ncc(NC(=O)c3ccc(Cl)cc3)c(=O)n2c1	0.1
COc1ccc(Nc2nc(N)nc(CN3CCOCC3)n2)cc1	-0.21
COCCCN1CN=C(NS(=O)(=O)c2ccc(C)cc2)NC1	-2.5
CCCCN1Cc2c(n(Cc3ccccc3)c3cc(-c4ccccc4)nn3c2=O)C1=O	-0.1
CC1CCCCN1C(=O)c1nn2c(c1Cl)NC(c1ccco1)CC2C(F)(F)F (stereo not given)	-3.5
NNC(=S)Nc1ccc(Br)c(Cl)c1	5
COc1cccc(C(=O)NCCN2CCN(c3ccc(Cl)cc3)CC2)c1	3.9*
CSC(=NC(C)(C)CO)Nc1c(C)cccc1C	4.8*
CCCCNC(=O)N(C)c1nncnc1C(=O)NC	-0.1
CCCCNC(=O)c1cc2cccc([N+](=O)[O-])c2[nH]1	1.1
O=C(O)CCCN1C(=O)C(=O)/C(=C(/O)c2ccccc2)C1c1ccc(Br)cc1 (stereo not given)	3.9*
SMILES	Dicer processing
CC1=CC(C)(C)N(C(=O)Nc2ccccc2)c2cc(C)c(C)cc21	2.6
CCC12CN3CC(CC)(CN(C1)C3c1ccccc1)C2=O (stereo not given)	5.5*
CSc1cccc(NC(=O)CN(c2ccccc2)S(=O)(=O)N(C)C)c1	-1.7
Cc1ccc(-c2ccc(C)cc2[N+](=O)[O-])c([N+](=O)[O-])c1	-0.74
COc1ccccc1OCCSc1nc(C)cc(C)n1	1.3
COC(=O)c1ccc2c(c1)C1C=CCC1[C@@H](c1ccc(C(=O)O)cc1)N2 (stereo not given in full)	-1.7
Cc1nnc2c3c(-c4ccccc4)csc3ncn12	-0.53
CCOC(=O)c1c(C)oc2ccc(OC(C)=O)cc12	6.7
COc1ccc(-c2nnc3c4cnn(-c5ccccc5)c4ncn23)cc1OC	1.3
COCCOC(=O)C1=C(C)NC2=C(C(=O)CC(c3cccs3)C2)C1c1ccsc1 (stereo not given)	1.4
O=C(Nc1cc(C(F)(F)F)cc(C(F)(F)F)c1)Nc1cc2ccccc2s1	3*
O=c1cc(C(F)(F)F)[nH]n1-c1ccccc1	-2.6
COC(=O)c1csc2c(C(F)(F)F)cc(N3CCN(C(=O)c4cccs4)CC3)nc12	0.81
O=C(Oc1ccc(Cl)c2cccnc12)N1CCOCC1	-1.1
CC(C)CNc1nc(Oc2ccc(=O)n(C)n2)nc(N2CCOCC2)n1	1.6
CSc1sc(C#N)c2c1/C(=N/OC(=O)c1ccccc1Cl)CCC2	-0.08
Cn1cnc2c(NCc3ccco3)ncnc21	-1.5
CSc1n[nH]c(NC(=O)c2ccc(Cl)c(Cl)c2)c1S(=O)(=O)c1ccc(Cl)cc1	-1.1
O=S(=O)(c1cccc(Cl)c1)N1C=CC(C(F)(F)F)=NCC1	-0.62
Cc1ccc(S(=O)(=O)NNC(=S)Nc2ccc(Cl)cc2)cc1	6.1*
COC(=O)c1sccc1Oc1ccc(C(F)(F)F)cc1NC(=O)c1cnn(-c2ccc([N+](=O)[O-])cc2)c1C(F)(F)F	4*
CCCCCOC(=O)C1=C(C)NC2=C(C(=O)CCC2)C1c1ccc(OC)c(OC)c1 (stereo not given)	-0.68
CCN1C(=O)C2(/C(=C(/O)c3ccc(C)c(F)c3)C(=O)C(=O)N2CCCN(C)C)c2ccccc21 (stereo not given)	2.6
COC(=O)CC/C(=N\NS(=O)(=O)c1ccc(C)cc1)c1ccn(S(=O)(=O)c2ccccc2)c1	-2.6
CC(=O)Nc1nc(C)c(-c2csc(Nc3ccccn3)n2)s1	-0.82
SMILES	Dicer processing
FC(F)(F)c1ccnc(N2CCC(NC(=S)NC3CC3)CC2)n1	-1.6
Cc1ccc(S(=O)(=O)Nc2ccc(-c3cn4cccc(C)c4n3)cc2)cc1C	8.6*
CSCCC(NC(=O)c1ccc(C(F)(F)F)cc1)C(=O)NNC(=O)Nc1ccccc1 (stereo not given)	0.53
Fc1cccc(Cl)c1Cn1nnc(-c2c(Cl)cccc2Cl)n1	0.74
O=C(C1=C(O)C(=O)N(CCCn2ccnc2)C1c1cccnc1)c1cccs1 (stereo not given)	3.1*
CSc1sc(C#N)c2c1/C(=N/OC(=O)c1ccc(Cl)cc1)CCC2	-2.4
CC(C)N(Cc1ccc(N(C)C)cc1)C(=S)Nc1ccc(F)cc1	0.57
COC(=O)c1ccc2nsnc2c1	3.8*
O=C(Nc1ccccc1)c1sc2ccccc2c1Cl	-1.5
Cc1ccc(/C(O)=C2\C(=O)C(=O)N(CCN3CCOCC3)C2c2cccnc2)cc1 (stereo not given)	0.8
CN1Cc2sccc2C(c2ccc(O)c(O)c2)C1 (stereo not given)	4.8*
CS(=O)(=O)c1ccc2nc(N)sc2c1	2.5
N#CC(=Nc1ccc(C2CCCCC2)cc1)C1=C(O)c2ccccc2C1=O	1.7
CC(=O)CSc1n[nH]c(CN2c3ccccc3Sc3ccccc32)n1	3.5*
COc1cc(Cl)c(NC(C)=O)c(Cl)c1	1
CCOC(=O)c1sc(N2C(=O)C(=O)/C(=C(/O)c3ccccc3)C2c2ccc(F)cc2)nc1C (stereo not given)	-0.07
CCCOc1nc2c(c(=O)n(C)c(=O)n2C)n1C(C)c1ccccc1 (stereo not given)	3.5*
CC(C)N(C(=O)CN(C#N)c1nc(N(C)C)nc(N(C)C)n1)c1ccccc1	5.2*
CC1(C)CC(=O)C2=C(C1)Nc1ncnn1C2c1cccc(O)c1 (stereo not given)	-0.16
CCOc1cccc(=O)c2c(C)n(-c3ccc(OC)cc3)c(C)c12	-0.08
CCc1nc2cc(C)c(C)cc2nc1CC	-1.1
O=C1c2ccccc2C(=O)N1CN(Cc1ccsc1)CN1C(=O)c2ccccc2C1=O	-1.4
C=CCN1C(=O)C(O)(CC(=O)c2ccc3c(c2)CCCC3)c2ccccc21 (stereo not given)	1.3
COc1ccccc1C1C(C(=O)OC2CCCC2)=C(C)NC2=C1C(=O)CC(C)(C)C2 (stereo not given)	-0.28
O=C(NCc1ccc2c(c1)OCCCO2)c1cnc2ccccc2n1	-0.31
CCc1ccc(N=C(N)N=C(N)N)cc1	0.41
COc1ccc(C(=O)CSc2n[nH]c(-c3ccco3)n2)cc1	1.4

Screening data: PubChem BioAssay, Center for Chemical Genomics, University of Michigan
